The whole screen tested about 5,500 compounds, of which about 2,000 (36%) were called active. About 18% were inconclusive and are not listed. Rule as the data show it: active = normalized growth mostly below about 0.91 (no sharp cut-off); inconclusive = no clear call, values can overlap the other calls; inactive = mostly above about 0.92. This is one part of the list.
Assay: chemical genetic growth profiling, strain panel (AID 1159580);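 also: tested at 20 µM; growth read once vehicle control cultures reached saturation at 30 °C; 1 = growth at the plate median or of vehicle wells; lower values mean less growth of the strain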
Settings: growth OD

Measured: normalized growth

NCC(=O)CCC(=O)O
inactive: S. cerevisiae deletion strains, locus YJR075W, strain HOC1, hits give low values 1.02 | S. cerevisiae deletion strains, locus YKL009W, strain mrt4, hits give low values 1.07 | S. cerevisiae deletion strains, locus YKL068W, hits give low values 0.995 | S. cerevisiae deletion strains, locus YKL085W, strain MDH1 (second series), hits give low values 0.997 | S. cerevisiae deletion strains, locus YKL085W, strain MDH1, hits give low values 0.997 | S. cerevisiae deletion strains, locus YKL160W, strain elf1, hits give low values 0.98 | S. cerevisiae deletion strains, locus YKL190W, strain CNB1, hits give low values 1.01 | S. cerevisiae deletion strains, locus YKR001C, strain vps1, hits give low values 0.982 | S. cerevisiae deletion strains, locus YKR026C, strain gcn3, hits give low values 0.981 | S. cerevisiae deletion strains, locus YKR091W, strain srl3, hits give low values 0.981 | S. cerevisiae deletion strains, locus YLL001W, strain dnm1, hits give low values 0.93 | S. cerevisiae deletion strains, locus YLL026W, hits give low values 0.982 | S. cerevisiae deletion strains, locus YLL041C, strain sdh2, hits give low values 0.987 | S. cerevisiae deletion strains, locus YLR027C, strain aat2, hits give low values 0.98 | S. cerevisiae deletion strains, locus YLR039C, strain RIC1, hits give low values 1.03 | S. cerevisiae deletion strains, locus YLR058C, strain SHM2, hits give low values 1.01 | S. cerevisiae deletion strains, locus YLR102C, strain apc9, hits give low values 0.983 | S. cerevisiae deletion strains, locus YLR113W, strain HOG1, hits give low values 1.03 | S. cerevisiae deletion strains, locus YLR221C, strain rsa3, hits give low values 1.03 | S. cerevisiae deletion strains, locus YLR258W, strain gsy2, hits give low values 0.994 | S. cerevisiae deletion strains, locus YLR262C, strain YPT6 (second series), hits give low values 0.958 | S. cerevisiae deletion strains, locus YLR262C, strain YPT6, hits give low values 1.05 | S. cerevisiae deletion strains, locus YLR268W, strain sec22, hits give low values 0.953 | S. cerevisiae deletion strains, locus YLR320W, strain mms22, hits give low values 0.976 | S. cerevisiae deletion strains, locus YLR330W, strain CHS5, hits give low values 1.01 | S. cerevisiae deletion strains, locus YLR342W, strain FKS1 (second series), hits give low values 1.03 | S. cerevisiae deletion strains, locus YLR342W, strain FKS1, hits give low values 0.959 | S. cerevisiae deletion strains, locus YLR357W, strain rsc2, hits give low values 0.954 | S. cerevisiae deletion strains, locus YLR370C, strain arc18, hits give low values 1.01 | S. cerevisiae deletion strains, locus YLR371W, strain rom2, hits give low values 0.988 | S. cerevisiae deletion strains, locus YLR384C, strain iki3, hits give low values 0.997 | S. cerevisiae deletion strains, locus YLR418C, strain cdc73, hits give low values 0.994 | S. cerevisiae deletion strains, locus YML016C, strain PPZ1, hits give low values 1.01 | S. cerevisiae deletion strains, locus YML032C, strain rad52, hits give low values 0.981 | S. cerevisiae deletion strains, locus YML120C, strain ndi1, hits give low values 0.983 | S. cerevisiae deletion strains, locus YML124C, strain tub3, hits give low values 0.997 | S. cerevisiae deletion strains, locus YMR058W, strain fet3, hits give low values 0.984 | S. cerevisiae deletion strains, locus YMR078C, strain ctf18, hits give low values 0.991 | S. cerevisiae deletion strains, locus YMR125W, strain sto1, hits give low values 0.977 | S. cerevisiae deletion strains, locus YMR129W, hits give low values 0.99 | S. cerevisiae deletion strains, locus YMR205C, strain PFK2, hits give low values 0.976 | S. cerevisiae deletion strains, locus YMR223W, strain ubp8, hits give low values 0.998 | S. cerevisiae deletion strains, locus YMR231W, strain pep5, hits give low values 0.972 | S. cerevisiae deletion strains, locus YMR263W, strain SAP30, hits give low values 1.01 | S. cerevisiae deletion strains, locus YMR307W, strain GAS1, hits give low values 1.05 | S. cerevisiae deletion strains, locus YNL067W, strain RPL9B, hits give low values 0.997 | S. cerevisiae deletion strains, locus YNL071W, strain lat1, hits give low values 0.995 | S. cerevisiae deletion strains, locus YNL128W, strain TEP1, hits give low values 1.02 | S. cerevisiae deletion strains, locus YNL153C, strain GIM3, hits give low values 1 | S. cerevisiae deletion strains, locus YNL183C, strain NPR1, hits give low values 0.986 | S. cerevisiae deletion strains, locus YNL209W, strain ssb2, hits give low values 0.997 | S. cerevisiae deletion strains, locus YNL233W, strain BNI4, hits give low values 1.02 | S. cerevisiae deletion strains, locus YNL248C, strain rpa49, hits give low values 1 | S. cerevisiae deletion strains, locus YNL250W, strain rad50, hits give low values 0.993 | S. cerevisiae deletion strains, locus YNL271C, strain bni1, hits give low values 0.98 | S. cerevisiae deletion strains, locus YNL298W, strain CLA4, hits give low values 0.984 | S. cerevisiae deletion strains, locus YNL307C, strain MCK1, hits give low values 1 | S. cerevisiae deletion strains, locus YNL322C, strain KRE1 (second series), hits give low values 0.964 | S. cerevisiae deletion strains, locus YNL322C, strain KRE1, hits give low values 1.02 | S. cerevisiae deletion strains, locus YNR049C, strain mso1, hits give low values 0.981 | S. cerevisiae deletion strains, locus YNR052C, strain pop2, hits give low values 0.988 | S. cerevisiae deletion strains, locus YOL006C, strain TOP1, hits give low values 0.983 | S. cerevisiae deletion strains, locus YOL012C, strain htz1 0.968 | S. cerevisiae deletion strains, locus YOL147C, strain pex11, hits give low values 0.993 | S. cerevisiae deletion strains, locus YOR001W, strain rrp6, hits give low values 0.994 | S. cerevisiae deletion strains, locus YOR061W, strain CKA2, hits give low values 1.01 | S. cerevisiae deletion strains, locus YOR069W, strain VPS5, hits give low values 1.01 | S. cerevisiae deletion strains, locus YOR070C, strain gyp1, hits give low values 0.989 | S. cerevisiae deletion strains, locus YOR080W, strain dia2, hits give low values 0.976 | S. cerevisiae deletion strains, locus YOR083W, strain WHI5, hits give low values 0.954 | S. cerevisiae deletion strains, locus YOR106W, strain vam3, hits give low values 0.956 | S. cerevisiae deletion strains, locus YOR136W, strain idh2, hits give low values 0.992 | S. cerevisiae deletion strains, locus YOR144C, strain elg1, hits give low values 0.986 | S. cerevisiae deletion strains, locus YOR184W, strain ser1, hits give low values 0.976 | S. cerevisiae deletion strains, locus YOR231W, strain MKK1, hits give low values 1.04 | S. cerevisiae deletion strains, locus YOR265W, strain rbl2, hits give low values 0.988 | S. cerevisiae deletion strains, locus YOR270C, strain vph1, hits give low values 1.01 | S. cerevisiae deletion strains, locus YOR290C, strain snf2, hits give low values 1.01 | S. cerevisiae deletion strains, locus YOR316C, strain cot1, hits give low values 0.989 | S. cerevisiae deletion strains, locus YPL051W, strain arl3, hits give low values 0.997 | S. cerevisiae deletion strains, locus YPL055C, strain LGE1, hits give low values 1.03 | S. cerevisiae deletion strains, locus YPL078C, strain atp4, hits give low values 0.948 | S. cerevisiae deletion strains, locus YPL106C, strain sse1, hits give low values 0.998 | S. cerevisiae deletion strains, locus YPL240C, strain hsp82, hits give low values 0.985 | S. cerevisiae deletion strains, locus YPL241C, strain CIN2, hits give low values 1 | S. cerevisiae deletion strains, locus YPL256C, strain CLN2, hits give low values 1.03 | S. cerevisiae deletion strains, locus YPR119W, strain clb2, hits give low values 0.983 | S. cerevisiae deletion strains, locus YPR141C, strain kar3, hits give low values 0.993 | S. cerevisiae deletion strains, locus YPR163C, strain tif3, hits give low values 0.981 | S. cerevisiae deletion strains, locus YPR167C, strain met16, hits give low values 0.986 | S. cerevisiae deletion strains, strain wtn01, hits give low values 0.99 | S. cerevisiae strains, strain wild type, hits give low values 1.01

Reference: PubChem BioAssay AID1159580 (chemical genetic matrix, 2015)
